High-throughput results: PubChem, several laboratories
A selection: hits, their analogues and other compounds. The true share with any hit is near 3.2%.
HDAC3 inhib = inhibitors of human histone deacetylase 3. AID 2718. inhibition, % at 8.3 µM. recombinant HDAC3, fluorogenic peptide/trypsin coupled, fluorescence. hit rate 0.15% among 320,000; in the data active = inhibition above about 26%, passing the limit was not always enough; inconclusive = no clear call, values can overlap the other calls
CHT PAM = allosteric activators of human choline transporter CHT. AID 488977. hit rate 0.49% among 310,000. Q9GZV3. CHT-expressing cells, membrane potential dye, choline EC20; stronger effect = higher value; LV-AA mutant CHT in HEK293 cells. B-score at 10 µM;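 active = initial fluorescence not abnormally high and integrated response B-score, plate-corrected, over 3 SD above library mean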
TMEM16A inh = inhibitors of mouse TMEM16A calcium-activated chloride channel | HEK293 TMEM16A/YFP iodide influx fluorescence, ionomycin | hit rate 1.2% among 310,000 | normalized B-score (activity score, 25-100; higher = stronger inhibition) at 10 µM | Q8BHY3;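 active = ratio plate-corrected score three or more library SD toward inhibition, starting fluorescence score within five deviations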;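 note: score derived from kinetic fluorescence span divided by baseline fluorescence per well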
PHOSPHO1 inh = inhibitors of human PHOSPHO1 phosphatase; Q8TCT1; hit rate 1.1% among 290,000; inhibition, % at 13.3 µM; recombinant PHOSPHO1, absorbance phosphatase assay; in the data active = inhibition above about 60%
Target sequence (Q8TCT1 whole entry, looked up): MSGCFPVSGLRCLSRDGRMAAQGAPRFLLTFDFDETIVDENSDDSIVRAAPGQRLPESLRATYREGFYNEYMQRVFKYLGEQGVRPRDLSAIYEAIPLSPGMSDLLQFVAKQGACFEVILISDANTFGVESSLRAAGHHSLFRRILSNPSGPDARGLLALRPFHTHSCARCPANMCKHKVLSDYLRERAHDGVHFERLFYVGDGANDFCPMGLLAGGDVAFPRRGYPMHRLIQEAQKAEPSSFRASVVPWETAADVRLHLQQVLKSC
CHT block = human CHT choline transport inhibition. Q9GZV3. CHT-expressing cells, membrane potential dye, choline response; stronger effect = lower value. B-score at 10 µM. hit rate 0.86% among 310,000;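 active = B-score over 3 SD under the library average, and starting fluorescence ratio not unusually high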;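 note: choline stimulus applied at its EC90 after an EC20 pre-addition; B-score computed on integrated fluorescence ratio after choline addition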
ANO1 activ = mouse TMEM16A channel activation, primary screen | B-score at 10 µM | hit rate 0.3% among 340,000 | HEK293 TMEM16A/YFP-H148Q/I152L, iodide quench fluorescence; stronger effect = lower value | Q8BHY3;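 active = fluorescence-ratio B-score plate-corrected deviation score at least 3 library SD below zero, with starting fluorescence score within 5 deviations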;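 note: channel opened by trigger with iodide after compound preincubation; score built on the fluorescence ratio of max minus min over baseline; more negative score means more quench and so TMEM16A activation or potentiation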
Of the large screens only hits and unclear results are named; the others gave an inactive call.

O=[N+]([O-])c1ccc2nc(-c3ccccc3)[nH]c2c1	none
C=CCn1c(SCc2ccc(C#N)cc2)nnc1-c1ccccc1	none
CCn1c(C)cc(/C=C2\NC(=O)N(Cc3ccccc3)C2=O)c1C	PHOSPHO1 inh 70
CCOC(=O)CSc1ccc2nnc(-c3cccs3)n2n1	none
CCOCCCN(C)C1CCN(C(=O)c2oc3ccccc3c2NC(=O)c2ccc([N+](=O)[O-])cc2)CC1	none
CNC(=O)c1sc(SC)cc1-c1ccc(Cl)cc1	none
COC(=O)c1cc(C(=O)c2ccc(C(C)(C)C)cc2)c[nH]1	TMEM16A inh 25
O=C(CCc1ccccc1)Nc1ccncc1	none
O=c1c2c(nc3c(-c4cccc(Br)c4)c[nH]n13)CCCC2	PHOSPHO1 inh 62
Fc1ccc(-n2cc(CNCCc3ccccn3)c(-c3ccccc3Cl)n2)cc1	PHOSPHO1 inh 67.1
COc1ccc(NC(=O)c2nc[nH]c2C(=O)N[C@@H](C)C(=O)OC(C)(C)C)cc1	none
CC1CCCC(C)N1/N=C/c1cc(Br)cc(Br)c1O (stereo not drawn)	none
CSc1nc2ccc(N3C(=O)C4CCCCC4C3=O)cc2s1 (stereo not drawn)	none
COc1ccc(-c2csc(N(CCCN(C)C)C(=O)c3ccccc3Cl)n2)cc1	CHT block -8.8 (no result: PHOSPHO1 inh)
CN(C)C(=O)c1ccc(Nc2nc(-c3cccs3)nc3ccccc23)cc1	none
CN(c1ccccc1)S(=O)(=O)c1cccc(C(=O)OCC(=O)NCc2ccccc2)c1	none (no result: CHT PAM, TMEM16A inh, PHOSPHO1 inh, CHT block)
Cc1ccccc1NC(=O)CSc1nnc(-c2ccco2)c(-c2ccco2)n1	TMEM16A inh 25
O=C(O)C1C(c2ccccc2)C(C(=O)OCCCO)C1c1ccccc1 (stereo not drawn)	none
O=C(NC1CCCC1)c1ccc(CS(=O)(=O)Cc2ccccc2F)o1	none
CCc1cc[n+](-c2nc([O-])sc2C=O)cc1	PHOSPHO1 inh 79.2
COc1ccc(NC(=O)CSc2nccn2-c2cccc(OC)c2)cc1	PHOSPHO1 inh 72
CC1(C)Cc2c(sc3c2C(=O)N(c2ccccc2)C2=NCCN23)CS1	none
c1ccc2c(N3CCCCC3)nc(N3CCCCC3)nc2c1	none
Cc1ccc(NC(=S)NNC(=O)Cn2nc([N+](=O)[O-])cc2C)cc1	PHOSPHO1 inh 96
CN(C)S(=O)(=O)c1cccc(-c2nnc(SCc3cc(Cl)cc4c3OCOC4)n2N)c1	PHOSPHO1 inh 99
CCN(CC)Cc1c(O)ccc2c(=O)c(Oc3ccccc3OC)c(C)oc12	none
O=C(CSc1nnc(Cc2cccs2)n1CCc1ccccc1)N1CCCc2ccccc21	PHOSPHO1 inh 66
COc1ccc(-c2noc(-c3ccccc3-c3ccccc3)n2)cc1	TMEM16A inh 25
O=C(NC1CCC1)C1CCC(=O)N(Cc2cccc(F)c2)C1 (stereo not drawn)	ANO1 activ -6.21
CC1(C)CC(=O)/C(=C(/O)CCCN2C(=O)c3ccccc3C2=O)C(=NC(C)(C)C)C1	none
COc1ccc(Nc2nc(-c3sc(NC(C)=O)nc3C)cs2)cc1	PHOSPHO1 inh 73.1, CHT block -5.09 (no result: ANO1 activ)
COc1cc(OC)c(NC(C)C(=O)N2CCCC2)cc1Cl (stereo not drawn)	CHT block -8.7
COc1ccc(Nc2nc(N)c([N+](=O)[O-])c(NCc3ccccc3)n2)cc1	none
Cc1[nH]c2ccccc2c1Cc1n[nH]c(=S)o1	PHOSPHO1 inh 90
C=CC[C@H](CC(=O)N(CCO)Cc1ccccc1)C(=O)NC[C@H](OC(=O)[C@@H](CC=C)CC(=O)OC(C)(C)C)c1ccccc1	HDAC3 inhib 31 (no result: CHT PAM, TMEM16A inh, PHOSPHO1 inh, CHT block)
O=c1c2cc(N3CCOCC3)ccc2[nH]c(=S)n1Cc1ccc(Cl)cc1	PHOSPHO1 inh 82
Cc1n(CC(=O)c2ccc(F)cc2)c2ccccc2[n+]1C	none
Cc1ccnc2ccc(P(=O)(c3ccccc3)c3ccccc3)cc12	none (no result: HDAC3 inhib, CHT PAM, TMEM16A inh, CHT block, ANO1 activ)
O=C(CN1C(=O)C2CCCCC2C1=O)Nc1nc(-c2ccccn2)cs1 (stereo not drawn)	PHOSPHO1 inh 70.9
CC(C)N(CC(=O)Nc1ccc(Cl)cc1C(F)(F)F)C(=O)CCl	none
